# Measurements as given in PubChem BioAssay (NCI).
# Where “and” joins values, the source holds several entries; their conditions need not be identical. Equal values may be shown once. Compounds without any hit were thinned out: in the full panel of roughly 83,000, 20% have a hit.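 Plates (96-well) were seeded with cells, treated with compound at one concentration, and incubated for 48 hours before percent growth was determined.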 Calls of active or inactive are those of the source. Rule for the calls: active = growth percent below 10; inactive = the rest.
# Test system: MDA-MB-468 breast
# Experiment: NCI-60 one-dose screen, 48 h (100 = growth as untreated, 0 = no growth, -100 = all killed)
# Details: 10 µM unless noted
row,SMILES,growth
1,COc1cc(/C=N/O)nc(-c2ccccn2)c1,-16.9% (active)
2,C=C(C)[C@@H]1CC[C@]2(c3nnc(-c4ccncc4)o3)CC[C@]3(C)[C@H](CC[C@@H]4[C@@]5(C)CCC(=O)NC(C)(C)[C@@H]5CC[C@]43C)[C@@H]12,92.7% (inactive)
3,O=[N+]([O-])c1cc(/C=N/Nc2nc(N/N=C/c3ccc(Cl)c([N+](=O)[O-])c3)nc(N3CCCCC3)n2)ccc1Cl,68.8% (inactive)
4,C[C@H](NC(=O)[C@@H]1CSSC[C@@H](NC(=O)c2nc3ccccc3cc2O)C(=O)NCC(=O)N1C)c1ccccc1,41.4% (inactive)
5,Cc1ccc(/C=N/Nc2nc(Nc3ccccc3)nc(Nc3ccc(S(N)(=O)=O)cc3)n2)cc1,65% (inactive)
6,COc1cc(OCc2cccc(Br)c2C)cc(OC)c1C=O,20.8% (inactive)
7,CCN(CC)CCOc1nc2ccc(OC)cc2c2c1-c1ccc(OC)cc1C2=O,51.9% (inactive)
8,CC1=NNC(=O)C1CCC(=O)N/N=C(\C)c1ccc2ccccc2c1 (stereo not given),119% (inactive)
9,COC(=O)c1ccc2c(c1)nc(-c1ccc(Cl)cc1)n2-c1cc(C(C)(C)C)[nH]n1,37.4% (inactive)
10,CSc1ccc2c(c1)C(N1CCN(C)CC1)Cc1ccccc1S2 (stereo not given),-66.4% (active)
11,N#Cc1c2c(nn(-c3ccccc3)c1=O)C(O)=C([N+](=O)[O-])C(c1ccccc1)C2 (stereo not given),64.1% (inactive)
12,CCOc1ccc(NC(=O)c2cc(OC)c(OC)c(OC)c2)cc1,8.51% (active)
13,COc1cc(/C=C2\CCCC3C2=Nc2ccccc2NC3c2cc(OC)c(OC)c(OC)c2)cc(OC)c1OC (stereo not given),-6.85% (active)
14,NS(=O)(=O)c1ccc(Nc2nc3n[nH]c(Nc4ccccc4)c3c(=O)[nH]2)cc1,108% (inactive)
15,COc1nccnn1,82.9% (inactive)
16,Nc1ccc(N=Nc2ccccc2)c2cc(S(=O)(=O)O)ccc12,109% (inactive)
17,CCOC(=O)c1nn(C2CCCCO2)c2ccc(NS(=O)(=O)c3ccc(C)cc3)cc12 (stereo not given),105% (inactive)
18,C[C@H]1[C@H](C)CC[C@]2(CO)CC[C@]3(C)C(=CC[C@@H]4[C@@]5(C)Cc6c([nH]c7ccccc67)C(C)(C)[C@@H]5CC[C@]43C)[C@H]12,77.8% (inactive)
19,C#C[C@]1(O)CC[C@H]2[C@@H]3CC=C4c5sc(Nc6cccc(C)n6)nc5CC[C@]4(C)[C@H]3CC[C@@]21C,35.7% (inactive)
20,CC(C)(C)c1ccc(C(=O)Nc2sc3cc(O)ccc3c2C(N)=O)cc1,46.8% (inactive)

row,SMILES,growth
1,COc1ccc(-c2nn(-c3cccc(Cl)c3)cc2-c2cc(-c3ccccc3)[nH]c(=O)c2C#N)cc1,16.4% (inactive)
2,COc1cc(-c2c3c(nc4c2c(C)nn4-c2ccccc2)-c2ccccc2C(=O)C3=O)cc(OC)c1OC,88.9% (inactive)
3,Nc1n[nH]c2cccc(C#Cc3cccc(NC(=O)c4cc(N5CCOCC5)cc(C(F)(F)F)c4)c3)c12,85.6% (inactive)
4,Nc1nc(N)c(N=Nc2ccc(C(=O)O)cc2)c(N)n1,114% (inactive)
5,N=c1n(Cc2ccccc2)c(N)cc(=O)n1Cc1ccccc1,83.3% (inactive)
6,COc1cccc(-c2nc(-c3ccc(NC(=O)OC(C)C)cc3)[nH]c2-c2ccnc(Br)c2)c1,18.2% (inactive)
7,COC(=O)c1cc([N+](=O)[O-])cc([N+](=O)[O-])c1Cl,-7.42% (active)
8,CSc1nc(=S)c2nc(SC)n(-c3ccccc3)c2[nH]1,91.1% (inactive)
9,O=C1Nc2ccc(Br)cc2C12CC(c1ccccc1)=NN2 (stereo not given),48.6% (inactive)
10,CCN(CC)CCC(CNc1c2ccc([N+](=O)[O-])cc2nc2cc(OC)c(OC)cc12)c1ccccc1 (stereo not given),-58% (active) and -86.9% (active)
11,c1ccc(CCNc2ncnc3[nH]ncc23)cc1,70.9% (inactive)
12,CC(=O)C(C(C)=O)c1nc2sc3cc(Cl)ccc3n2c(=N)c1C#N,41.7% (inactive)
13,COc1ccc(-c2nn(-c3ccccc3)cc2/C=C/C(=O)OCc2cn(-c3ccc(F)c(Cl)c3)nn2)cc1,72.2% (inactive)
14,COC(=O)c1cccc2c1N(C)c1c(cccc1C(=O)OC)CC2,124% (inactive)
15,O=C1C=CC(O)=CC1=P(c1ccccc1)(c1ccccc1)c1ccccc1,92% (inactive)
16,CC(=O)C1CC(C)CCC1C(C)C (stereo not given),-8.03% (active)
17,O=C(CN(C1CCCCC1)C1CCCCC1)Nc1ccc(S(=O)(=O)c2ccc(NC(=O)CN(C3CCCCC3)C3CCCCC3)cc2)cc1,-55.1% (active)
18,CCCSc1ccc2nc(NC(=O)OC)[nH]c2c1,-7.05% (active)
19,CC(=O)OCC1OC(n2cnc3c(=S)nc(N)[nH]c32)C(OC(C)=O)C1OC(C)=O (stereo not given),68.5% (inactive)
20,O=C(CSc1nc2ccc([N+](=O)[O-])cc2[nH]1)Nc1cccc(C(F)(F)F)c1,-8.14% (active)
